The source of these data is PubChem BioAssay AID504329 (Southern Research Specialized Biocontainment Screening …, 2011).

Among all 340,000 compounds or so, about 1,000 (0.29%) were called active. Not all results are given here. Results with a measured potency or affinity are listed apart. Unmarked numbers belong to inactive results. No stated cut-off is given here; in the data, inconclusive means inhibition above about 27% without an active follow-up result; inactive means below that.

Usually inhibition stands for the relative decrease from the control value, in per cent.

The nature of this assay: NS1A inhibition, H1N1 influenza, cell based functional assay (AID 504329). Conditions: percent inhibition, at 12.5 µM, active compounds read high.
In the case of `CCOc1ccc(NC(=O)CN2CCN(CC(=O)Nc3ccccc3OC)CC2)cc1`, the inhibition is -5.69%. Turning to `COc1ccccc1NC(=O)CN1CCN(CC(=O)Nc2ccc(F)cc2)CC1`, the inhibition was 1.85%. The value for `CCOC(=O)c1c(NC(=O)CN2CCN(C(=O)c3ccco3)CC2)sc(C)c1C` was -5.18%; that for `CC[n+]1c(/C=C(\C)OC)sc2ccccc21` was -2.73%. In the case of `CC/C(=C/c1sc2ccccc2[n+]1CC)SC`, the inhibition was -0.17%. The value for `CC[n+]1c(/C=C(/C)SC)sc2ccccc21` was -2.81%; that for `CC[n+]1c(/C=C/Nc2ccccc2)sc2ccccc21` was 11.6%.

With `CC[n+]1c(/C=C(\C)SC)sc2ccccc21`, the inhibition was 3.81%. With `CCN1/C(=C\C=C(C(C)=O)C(C)=O)Sc2ccccc21` the figure was 3.69%; with `Cc1nn(C(C)C(=O)NNC(=S)Nc2ccc(F)cc2)c(C)c1[N+](=O)[O-]` (stereo not given), 6.47%. The value for `Cc1c(O)ccc(C(=O)CN2CCN(c3ccccc3F)CC2)c1O` was -1.8%; that for `CC(C)(C)c1ccc(C(=O)NCCCNC(=O)c2cccnc2)cc1` was -2.72%; that for `CCN(CC)C(=O)c1sc2nc(-c3ccccn3)[nH]c(=O)c2c1C` was -6.6%. The value for `Cc1sc2nc(-c3ccccn3)[nH]c(=O)c2c1-c1ccccc1` was -4.3%; that for `Cc1cc(C)c(S(=O)(=O)N2CCCC(C(=O)N3CCOCC3)C2)c(C)c1` (stereo not given) was -9.55%. Turning to `Fc1ccccc1NC(=S)N1CCOCC1`, the inhibition was 16.1%.

For `COC(=O)c1sc(S(=O)(=O)Nc2ccc(C)cc2)c(C(=O)OC)c1C`, the inhibition was 12.7%. With `CCN(/C(N)=N/c1nc(C)cc(C)n1)c1ccccc1` the figure was -6.77%. With `CC12CCC(C(=O)N(CSC(=S)N/N=C\c3ccccc3Cl)C1=O)C2(C)C` (stereo not given) the figure was -1.31%; with `CC12CCC(C(=O)N(CSC(=S)N/N=C\c3ccccc3)C1=O)C2(C)C` (stereo not given), 6.84%; with `CCC(C(=O)NC1CCCC1)n1c(SCc2cccc(C)c2)nc2ccncc21` (stereo not given), -51.9%.

As to `O=[N+]([O-])c1c(NCCCO)cc(N2CCCCCC2)c2nonc12`, the inhibition is 21.6%. The value for `COc1ccc(-c2nc(C#N)c(N3CC(C)OC(C)C3)o2)cc1OC` (stereo not given) was 2.35%. Regarding `COc1ccc(NS(=O)(=O)c2ccc(C(=O)N3CCN(c4ccc(F)cc4)CC3)cc2)cc1`, the inhibition is 1.18%. With `CC(CC(F)(F)F)N1CCC(n2nccc2NC(=O)CCCc2ccccc2)CC1` (stereo not given) the figure was -11%. The value for `Fc1ccccc1/C=N/Nc1ccc(Cl)nn1` was -6.11%; that for `Oc1c(Br)cc(Br)cc1/C=N/Nc1ccc(Cl)nn1` was 4.26%; that for `Cc1ccccc1/C=N/Nc1ccc(Cl)nn1` was 3.61%. Turning to `Oc1ccc(/C=N/Nc2ccc(Cl)nn2)cc1O`, the inhibition is 4.82%. The value for `CCCCC(=O)Nc1cccc(C(=O)N/N=C/c2ccc(OC)cc2OC)c1` was 1.12%; that for `CC(C)OC(=O)c1cn(-c2ccccc2)nc1-c1ccc2c(c1)OCCO2` was -6.27%.

Take `CCN(C[C@H]1N[C@@](C)(C(=O)OC)[C@H]2C(=O)N(Cc3ccccc3)C(=O)[C@@H]12)C(=O)c1ccc(F)cc1`: the inhibition is -26.8%. With `O=C(CN1CCN(C(C(=O)Nc2ccc(Cl)cc2C(F)(F)F)c2ccccc2)CC1)NC1CC1` (stereo not given) the figure was 3.63%; with `CC(=O)c1ccc(NC(=O)C(C)Nc2ccc(Cl)cc2)cc1` (stereo not given), -4.25%. With `COC(=O)C(=CC(=CN(C)C)C=C(C(=O)OC)C(=O)OC)C(=O)OC` the figure was -13.2%; with `CC(C)Cn1c(NCCO)nc2ccccc21`, -6.72%; with `O=c1[nH]c(-c2ccccn2)cc2ccccc12`, -3.67%. With `O=C(COC(=O)c1ccccn1)Nc1cccc2ccccc12` the figure was -2.54%; with `CN(C)CCCNCC(=O)Nc1ccccc1N1CCOCC1`, 5.38%; with `O=C(COc1ccc2ccccc2c1)N1CCN(C(=O)c2ccco2)CC1`, -12.2%. As for `CCN(CC)CC(=O)Nc1cccc2c1C(=O)c1ccccc1C2=O`, the inhibition was 11%. With `CNc1c(C(=O)O)ccc2c1C(=O)c1ccccc1C2=O` the figure was 13.4%. The value for `O=C1c2ccccc2C(=O)c2c1cccc2N(CCO)CCO` was 4.16%; that for `CC(=O)NC1=C(Nc2ccc(N(C)C)cc2)C(=O)c2ccccc2C1=O` was 12.5%.

Consider `CN(C=[N+](C)C)c1cccc2c1C(=O)c1ccccc1C2=O`, for which the inhibition was 3.5%. With `CN(C)S(=O)(=O)c1cccc2c1C(=O)c1ccccc1C2=O` the figure was 4.55%. With `CC(C)C[C@H]1COCCS(=O)(=O)N1Cc1cccc(F)c1` the figure was -14.6%; with `Cc1ccc(NC(=O)CC2S/C(=N/c3nccs3)N(C)C2=O)c(C)c1` (stereo not given), 2.84%; with `CCCCNC(=O)NNC(=O)c1ccoc1C`, 0.18%. With `Cc1cc2oc(=O)cc(COC(=O)Cn3cnnn3)c2cc1C(C)C` the figure was -1.41%; with `Cc1nc(SCC(=O)Nc2c(C)n(C)n(-c3ccccc3)c2=O)c2cnn(-c3ccccc3)c2n1`, -4.59%; with `CCNc1nc(NCC)nc(N(C)n2cnnc2)n1`, -22%. For the compound `CC(C)Nc1nc(NC(C)C)nc(N(C)N)n1`, the inhibition was 14.6%. The value for `COc1ccccc1C(=O)NNS(=O)(=O)c1ccc(F)cc1` was -5.08%.

Consider `CCc1ccc(NS(=O)(=O)c2c(C(=O)N3CCOCC3)c(C)n(C)c2C)cc1`, for which the inhibition is 0.85%. With `CCOC(=O)C(C)Oc1ccccc1C1NC(=O)NC(C)=C1C(=O)Nc1ccc(C)c(C)c1` (stereo not given) the figure was -6.31%; with `[O-][n+]1c2c(nn1-c1ccccc1)/C(=N/O)CCC2`, -6.08%.

As to `CCOC(=O)Cc1nnc(NC(=O)COc2ccc(F)cc2)s1`, the inhibition is 6.17%. With `O=C(Nc1nc(-c2ccco2)c(-c2ccco2)s1)c1c(F)cccc1Cl` the figure was -14.8%.

`CC1=CC(=NNS(=O)(=O)c2ccc([N+](=O)[O-])cc2)CC(C)(C)C1`: the inhibition was 4.39%. As for `CC1(C)OC(=O)C(=NNc2ccccc2[N+](=O)[O-])C(=O)O1`, the inhibition is 3.07%.

In the case of `CC(=O)COc1cc(C)cc2oc(=O)c(C)c(C)c12`, the inhibition is 11.6%. With `CCc1ccc2c(c1)C1(NN=C(c3ccc(C)cc3)S1)C(=O)N2` (stereo not given) the figure was 22.9%; with `CCc1ccc2c(c1)C1(NN=C(c3cccc4ccccc34)S1)C(=O)N2` (stereo not given), 11.6%.

For the compound `CCOc1ccccc1Nc1cc(C)nc2ccc(C)cc12`, the inhibition was 6.09%. On to `Cc1ccc(N2CC(NS(=O)(=O)c3cc(F)ccc3F)CC2=O)cc1C` (stereo not given), for which the inhibition is 9.69%. With `Cc1ccc(S(=O)(=O)NCc2csc(C)n2)cc1` the figure was -0.87%; with `CCS(=O)(=O)NCc1ccc2c(c1)cc(C)n2C`, 10.3%; with `Cc1cc(C)c(S(=O)(=O)NCc2ccc3c(c2)cc(C)n3C)c(C)c1`, 21.8%. The value for `CC(=O)Nc1ccc(S(=O)(=O)NCc2ccc3c(c2)cc(C)n3C)cc1` was 19.1%; that for `Cc1nc(CNS(=O)(=O)c2ccc(Oc3ccccc3)cc2)cs1` was -11.2%. With `Cc1cc2cc(CNS(=O)(=O)c3ccccc3)ccc2n1C` the figure was 17%; with `O=S(=O)(NCc1ccccc1)c1ccc2ccccc2c1`, -9.3%; with `CCCS(=O)(=O)NCc1ccc2c(c1)cc(C)n2C`, 7.25%. Take `COc1ccccc1C(=O)NCC(=O)OCC(=O)c1ccc2c(c1)-c1ccccc1C2`: the inhibition is 2.5%. Regarding `CSc1ccccc1OCc1cc(C(=O)N2CCN(c3ncccn3)CC2)no1`, the inhibition is -3.62%. The value for `O=C(c1ccccc1F)N1CCCc2ccccc21` was -3.09%; that for `CCOC(=O)CN(C(=O)CNC(=O)c1cccs1)C(C(=O)NC1CCCC1)c1ccncc1` (stereo not given) was -5%. `CCC(C(=O)N/N=C/c1cccnc1)c1ccccc1` (stereo not given): the inhibition was -5.44%.

Consider `Cc1cc(C(=O)NC2CCCN(Cc3ccccc3F)C2)n[nH]1` (stereo not given), for which the inhibition was -3.85%. With `C=CCNC(=S)Nc1ccccc1-c1nnc2n1CCCCC2` the figure was 9.65%. `COC(=O)c1cc(C(=O)OCC(=O)NC2CCCCCCC2)cc([N+](=O)[O-])c1`: the inhibition is -0.07%. In the case of `Cc1ccc(CNC(=O)COc2ccc(C)nc2[N+](=O)[O-])cc1`, the inhibition is -5.51%. As to `CCCCC(=O)Nc1c2c(nn1-c1ccc(C)cc1)CS(=O)(=O)C2`, the inhibition is -7.59%. The value for `COC(=O)c1c(C)cc(C)c2c1CC(C)(C)C2=O` was 5.46%. The value for `O=C(Nc1ccccc1)c1ccc(F)c(S(=O)(=O)N2CCOCC2)c1` was 5.59%; that for `O=C(Nc1nccs1)c1ccc(F)c(S(=O)(=O)N2CCOCC2)c1` was -4.84%; that for `Cc1ccc(S(=O)(=O)N2CCOCC2)cc1C(=O)Nc1nc(-c2cccnc2)cs1` was -7.87%. The value for `Cc1ccc(C(=O)Nc2ccccn2)cc1S(=O)(=O)N1CCOCC1` was -1.96%; that for `Cc1ccc(S(=O)(=O)N2CCOCC2)cc1C(=O)Nc1nc(-c2ccccn2)cs1` was 7.65%.

Consider `COc1ccc(C(=O)Nc2nc(-c3ccccn3)cs2)cc1S(=O)(=O)N1CCOCC1`, for which the inhibition was -8.69%. For the compound `CCC(NC(=O)COc1cc2c(c3oc(=O)c(C)c(C)c13)CCC(C)(C)O2)C(=O)O` (stereo not given), the inhibition was -8.88%. The value for `CC(C)CCN1CC(=O)N2Cc3[nH]c4ccccc4c3C[C@H]2C1=O` was 19.7%; that for `Cc1c(CNC2CCCC(C)C2C)c(C(=O)O)c(C)n1Cc1ccccc1` (stereo not given) was -12.9%. With `CC(C)NC(=O)NC(=O)COC(=O)c1cc(S(=O)(=O)N2CCCCC2)ccc1N1CCOCC1` the figure was -4.42%.
